Inhibition data for 39 compounds are collected here from PubChem BioAssay.

Molecules are shown by their SMILES. A number with no mark means an inactive call. The rule behind the calls is not given here.

Chain of Pantothenate synthetase (Mycobacterium tuberculosis (strain ATCC 25618 / H37Rv)) (P9WIL5 whole entry, looked up): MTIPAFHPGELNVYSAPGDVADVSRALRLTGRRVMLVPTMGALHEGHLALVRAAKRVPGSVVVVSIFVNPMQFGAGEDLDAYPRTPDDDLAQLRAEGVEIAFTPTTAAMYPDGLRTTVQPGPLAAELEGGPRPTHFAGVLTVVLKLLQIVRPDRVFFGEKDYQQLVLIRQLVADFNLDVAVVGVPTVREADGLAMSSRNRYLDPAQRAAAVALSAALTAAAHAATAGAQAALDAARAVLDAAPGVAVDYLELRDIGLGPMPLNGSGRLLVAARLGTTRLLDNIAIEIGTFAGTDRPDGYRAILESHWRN

This test addresses Pantothenate synthetase (Mycobacterium tuberculosis (strain ATCC 25618 / H37Rv)) (UniProt P9WIL5). Nature of the test: Recombinant Mtb pantothenate synthetase (PanC) inhibitors, coupled enzyme, confirmatory (AID 375).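 Note: 0% = full reaction with vehicle and 100% = no enzyme background.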 The conditions noted are these: coupled enzyme assay; at 10 µM, stronger effect = higher value.
Broadly, the inhibition is the percentage by which the read-out fell short of the control. Consider `CC(C)COC(=O)C1[C@H]2C(=O)N(Cc3cccs3)C[C@]23C=C[C@H]1O3` (some centres undefined), for which the inhibition was 1%.

`CCOC(=O)N1CCN(C(=O)c2c(-c3ccccc3)noc2C)CC1`: the inhibition was 0%.

Regarding `O=C(Nc1ccc(CN2CCOCC2)cc1)c1cc2ccccc2oc1=O`, the inhibition was 4%.

On to `O=C(O)c1ccccc1Nc1cccc(C(F)(F)F)c1`, for which the inhibition is 2%.

Regarding `N#Cc1cn(CC(=O)N2CCCC2)c2ccccc12`, the inhibition is 0%.

With `Oc1cccc2ccc(Nc3ccccn3)nc12`, the inhibition was 8%.

With `C=CS(=O)(=O)c1ccc(Oc2ccc(S(=O)(=O)C=C)cc2)cc1`, the inhibition is 10%.

Regarding `COc1ccc(NC(=O)c2cc(C)on2)cc1OC`, the inhibition is 8%.

As to `COCCSc1nnc(NC(=O)Cc2ccccc2OC)s1`, the inhibition is 4%.

For the compound `C=CCn1c(SCC#N)nc2c(c1=O)C(C)(C)Cc1ccccc1-2`, the inhibition is 0%.

For the compound `C=CCc1ccccc1OCCCCN1CCCC1`, the inhibition was 0%.

For the compound `COc1ccc(CCNC(=O)c2cnc3scc(C)n3c2=O)cc1OC`, the inhibition is 0%.

In the case of `Cc1cccc(N2C(=O)CC(N3CCN(C(=O)c4ccccc4)CC3)C2=O)c1` (centres undefined), the inhibition is 5%.

Take `CCOC(=O)c1cccc(NC(=O)CSc2nnc(C3CCCCC3)n2C)c1`: the inhibition is 2%.

For the compound `CN(Cc1ccccc1)Cc1nc2c([nH]1)c(=O)[nH]c(=O)n2C`, the inhibition was 7%.

Regarding `CC(=O)C1=C(C)NC(=O)NC1c1cccc(O)c1` (centres undefined), the inhibition was 8%.

`COCCNC(=O)Cn1cc2c(n1)CCCCC2`: the inhibition is 1%.

For `O=C(CSc1nnc(-c2ccccc2)c(-c2ccccc2)n1)N1CCOCC1`, the inhibition was 0%.

As to `CC(=O)NC(CCS(C)(=O)=O)C(=O)Nc1cccc2ccccc12` (centres undefined), the inhibition is 0%.

`CCN1C(=O)C2(C(C#N)=C(N)Oc3n[nH]c(C(C)C)c32)c2ccccc21` (centres undefined): the inhibition is 1%.

On to `O=C(O)c1cc(=O)cc(C(=O)O)[nH]1`, for which the inhibition was 0%.

`COc1cc(C(Nc2ccc3c(c2)OCO3)C(=O)NC2CCCCC2)cc(OC)c1OC` (centres undefined): the inhibition was 2%.

As to `COc1ccc(CCn2c(-c3ccco3)nc3nc4ccccc4nc32)cc1`, the inhibition is 0%.

On to `CCOC(=O)C1CCN(C(=O)c2ccc(Cl)c(Cl)c2)CC1`, for which the inhibition is 8%.

`CCOc1ccc(NC(=O)CN2CCN(CC(=O)c3ccc(OCC)cc3)CC2)cc1`: the inhibition was 4%.

`CCN(CC)CCCN1C(=O)C(=O)/C(=C(/O)c2ccc3c(c2)OCO3)C1c1ccccn1` (centres undefined): the inhibition is 1%.

Turning to `Oc1ccc(C=Nc2cccc3ncccc23)c(O)c1`, the inhibition was 2%.

For the compound `CC(=O)N(C(C)=O)c1cccc2c(N(C(C)=O)C(C)=O)cccc12`, the inhibition is 1%.

In the case of `CC1(C)CC(=O)C(C=NC(CCC(N)=O)C(=O)O)=C(O)C1` (centres undefined), the inhibition is 3%.

As for `CCOC(=O)C1=C(C)N=c2s/c(=C\c3cccn3C)c(=O)n2C1c1cccc(OC)c1OC` (centres undefined), the inhibition is 0%.

On to `COc1ccc(N(CC(=O)Nc2ccc3c(c2)OCCO3)S(=O)(=O)c2cccnc2)cc1`, for which the inhibition was 0%.

Consider `c1cc2c(cc1Nc1nc(-c3ccc4c(c3)OCO4)cs1)OCCO2`, for which the inhibition was 4%.

With `N#CC(C(=O)CCN1C(=O)C2CC=CCC2C1=O)c1nc2ccccc2[nH]1` (centres undefined), the inhibition was 0%.

In the case of `CCN(Cc1nc2cc(OC)c(OC)cc2c(=O)[nH]1)C(=O)c1ccc(S(=O)(=O)N(C)C)cc1`, the inhibition is 0%.

In the case of `CCOC(=O)N1CCN(C(=O)C2CC(=O)N(Cc3ccc(OC)cc3)C2)CC1` (centres undefined), the inhibition was 3%.

As for `COc1cccc(NC(=O)CSc2nnnn2C(C)C)c1`, the inhibition was 6%.

As to `CC(C)CCNC(=O)NC(=O)CSc1nnc(-c2ccccc2F)n1N`, the inhibition is 0%.

For the compound `COc1ccc(/C=N/n2c(=O)[nH]c3c([nH]c4ccc(C)cc43)c2=O)cc1CN1CCOCC1`, the inhibition was 2%.

As to `CCCCOc1ccc(C(=O)CCN2CCCCC2)cc1`, the inhibition was 9%.
